Reference: article PMC5540273 (PLoS ONE, 2017)

Columns and labels:
Settings in all cases: concentration: 1 μM, replicates: in singlicate; n = 1
MTOR = tested on: MTOR
MUSK = tested on: MUSK
MYLK2 = tested on: MYLK2
MYLK4 = tested on: MYLK4
MYLK = tested on: MYLK
MYO3A = tested on: MYO3A
MYO3B = tested on: MYO3B
NDR1 = tested on: T1, NDR1
T1 construct: gene STK38

NDR2 = tested on: NDR2
NEK10 = tested on: NEK10
NEK11 = tested on: NEK11
NEK1 = tested on: NEK1
NEK2 = tested on: NEK2
NEK3 = tested on: NEK3
NEK4 = tested on: NEK4
NEK5 = tested on: NEK5
NEK6 = tested on: NEK6
NEK7 = tested on: NEK7
NEK9 = tested on: NEK9
NIK = tested on: T2, NIK
T2 construct: gene MAP3K14
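Note: KINOMEscan kinase panel screen.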

SMILES | %Inh (MTOR) | %Inh (MUSK) | %Inh (MYLK2) | %Inh (MYLK4) | %Inh (MYLK) | %Inh (MYO3A) | %Inh (MYO3B) | %Inh (NDR1) | %Inh (NDR2) | %Inh (NEK10) | %Inh (NEK11) | %Inh (NEK1) | %Inh (NEK2) | %Inh (NEK3) | %Inh (NEK4) | %Inh (NEK5) | %Inh (NEK6) | %Inh (NEK7) | %Inh (NEK9) | %Inh (NIK)
O=C1NC(=O)C(c2ccccc2Cl)=C1Nc1cccc(Cl)c1 [SB-342409] | 4% | 8% | 11% | 3% | 9% | 0% | 3% | 1% | 0% | 51% | 0% | 5% | 10% | 56% | 11% | 7% | 1% | 16% | 20% | 0%
CC(C)c1nc(-c2ccc(F)c(NS(=O)(=O)c3c(F)cccc3F)c2)c(-c2ccnc(Nc3ccc(N4CCOCC4)nc3)n2)s1 [GSK1804250] | 32% | 8% | 2% | 1% | 7% | 51% | 54% | 23% | 0% | 7% | 97.6% | 16% | 31% | 3% | 10% | 1% | 7% | 8% | 85% | 9%
CN(c1ccc2c(c1)nc(NCc1ccccc1)n2C)c1ccnc(Nc2ccc(CS(C)(=O)=O)cc2)n1.Cl [GW811603] | 10% | 36% | 26% | 0% | 8% | 5% | 19% | 8% | 0% | 17% | 0% | 0% | 0% | 20% | 0% | 0% | 60% | 8% | 55% | 33%
Cc1cc(-c2ccnc(Nc3cccc(C#N)c3)n2)cc(C)c1O [GSK1440913] | 7% | 25% | 76% | 100% | 13% | 0% | 0% | 10% | 12% | 20% | 1% | 0% | 0% | 43% | 1% | 83% | 0% | 0% | 13% | 62%
CC(C)c1nc(-c2cccc(NS(=O)(=O)c3c(F)cccc3F)c2)c(-c2ccnc(Nc3ccc(N4CCOCC4)nc3)n2)s1.Cl [GSK1723980] | 7% | 0% | 0% | 0% | 6% | 25% | 47% | 32% | 0% | 9% | 97.8% | 0% | 48% | 0% | 6% | 0% | 55% | 76% | 88% | 95.4%
O=C(O)C(F)(F)F.O=c1[nH]ccc2nc(N[C@@H]3CCNC3)nc(Nc3ccc4c(c3)S(=O)(=O)CC4)c12 [GSK2181306] | 1% | 0% | 78% | 60% | 98.1% | 74% | 4% | 89% | 89% | 95.3% | 0% | 6% | 46% | 8% | 16% | 0% | 3% | 5% | 19% | 77%
NCCC(NC(=O)c1cc(Br)c(-c2ccnc3[nH]ccc23)s1)c1ccccc1.O=C(O)C(F)(F)F.O=C(O)C(F)(F)F (centres unmarked) [GSK1307810] | 12% | 11% | 8% | 99.9% | 34% | 0% | 0% | 96.7% | 96.7% | 9% | 30% | 71% | 19% | 0% | 0% | 96.3% | 3% | 0% | 4% | 49%
O=C(Nc1n[nH]c2nc(-c3cccc(O)c3)ccc12)C1CC1 [SB-711805] | 0% | 0% | 97.2% | 13% | 98.4% | 18% | 0% | 0% | 0% | 0% | 7% | 4% | 2% | 19% | 0% | 0% | 0% | 0% | 8% | 8%
CC(=O)Nc1cn2nc(Oc3cccc(NC(=O)c4cccc(C(F)(F)F)c4)c3)ccc2n1 | 11% | 21% | 0% | 3% | 44% | 5% | 9% | 8% | 0% | 0% | 0% | 0% | 0% | 8% | 0% | 8% | 3% | 0% | 0% | 0%
COc1ccc(C2=C(Nc3cccc(O)c3)C(=O)NC2=O)cc1 [SB-390766] | 31% | 3% | 12% | 4% | 3% | 0% | 0% | 9% | 0% | 42% | 19% | 0% | 0% | 18% | 5% | 34% | 0% | 0% | 0% | 6%
